Inconclusive results are not listed. Calls of active or inactive are those of the source. Unless noted, the call rests on the fitted dose curve; in most records, active means well fitted curve in the direction sought with a large enough effect; inconclusive means small, poorly fitted or top-dose-only effect, or another doubt; inactive means no such curve, though single readings can be large; an effect the other way counts as inactive or inconclusive.
Experiments:
[1] = AP1 Signaling Pathway (AID 357; active means well fitted curve in either direction with a large enough effect, not every such curve was filed as active; further: on the % scale 0 is the no-effect control and ±100 the full control effect); conditions: ME-180 AP-1-bla reporter, EGF-induced, beta-lactamase ratio, 5 h; at 17.2 µM (top of the series) unless noted
In short: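 AP-1-bla ME-180 cells with beta-lactamase reporter under AP-1 response element, stimulated with EC50 EGF; compounds titrated, 5 hours at 37 degrees Celsius. CCF4 read at 460/530 nm ratio; positive and negative modulators judged by AC50.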

[2] = NFAT Signaling Pathway (AID 444; active means well fitted curve in either direction with a large enough effect, not every such curve was filed as active;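 further: carbachol stimulus at about its EC50 of 1 µM final; on the % scale 0 is the no-effect control and ±100 the full control effect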); conditions: Jurkat NFAT-bla M1, carbachol, beta-lactamase ratio, 5 h; at 17.2 µM (top of the series) unless noted
In short: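 Jurkat cells with NFAT-driven β-lactamase reporter and co-expressed M1 receptor, stimulated with carbachol (final 1 uM, ~EC50), compound titration, 5 h at 37 °C. CCF4 loaded 1 h at RT; 460/530 nm ratio gave %activity and AC50.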

[3] = Stat Signaling Pathway (AID 446; active means well fitted curve in either direction with a large enough effect, not every such curve was filed as active;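 further: ME-180 cervical cancer cells given 40 pM IL-6 alongside compound; SIE-controlled beta-lactamase reporter measured as 460/530 nm FRET emission ratio; on the % scale 0 is the no-effect control and ±100 the full control effect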)
In short: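 Reporter line: ME-180 cervical carcinoma, SIE-beta-lactamase. Treatment: compound with 40 pM IL-6, 5 hrs, 37 C, in low-serum OPTI-MEM with 10 mM HEPES pH 7.3. Detection: 460/530 nm fluorescence.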

[4] = molecular target: Glucocorticoid receptor (Homo sapiens) (UniProt P04150); assay: GR-GFP Redistribution (AID 450;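 active means compounds whose dose series gives a full or clear partial fitted curve of increased nuclear translocation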; further: potency means the concentration at half of the fitted maximal effect); conditions: U2OS GR-GFP nuclear translocation, laser cytometry, 2 h
[5] = molecular target: Glucocorticoid receptor (Homo sapiens) (UniProt P04150); assay: GR-EFC Redistribution (AID 451; calls by dose curve; further: potency means the concentration at half of the fitted maximal effect); conditions: CHO-K1 GR-EFC translocation, beta-gal luminescence, 2 h
In short: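 CHO-K1 cells expressing nuclear EA and GR-ED fragments of b-gal; compounds titrated up to 46 uM final, 2 h at 37 C. GR nuclear translocation read as complemented b-gal luminescence after 1 h RT detection.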

[6] = molecular target: Mitogen-activated protein kinase 10 (Mus musculus) (UniProt Q61831); assay: JNK3 AlphaScreen Assay (AID 530; active means well fitted curve in either direction with a large enough effect, not every such curve was filed as active;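 further: kinase came from lysate of stimulated human HepG2 cells; signal reports phosphorylation of biotinylated GST-cJun 1-79 at Ser73 with 10 µM ATP; on the % scale 0 is the no-effect control and ±100 the full control effect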)
In short: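 qHTS format: compounds tested as titrations against IL-1beta/TNF-alpha-activated HepG2 lysate JNK3 with biotin-GST-cJun substrate and 10 uM ATP at room temperature. Loss of anti-phospho-cJun AlphaScreen signal indicates inhibition.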

[7] = molecular target: 3',5'-cyclic-AMP phosphodiesterase 4B (Homo sapiens) (UniProt Q07343); assay: qHTS Assay for Inhibitors of PDE-IV (AID 607; active means well fitted activation curve with a large enough effect in the main read-out, with a control signal flat, not every such curve was filed as active; further: % of control where 0% means no effect)
In short: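 Cell-based read-out of cAMP via a modified cyclic nucleotide-gated channel and membrane potential dye (535/590 nm) in HEK293 cells expressing PDE4 endogenously. Compounds tested up to 22.9 uM final; 100 uM RO 20-1724 reference.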

[8] = molecular target: ATP-dependent 6-phosphofructokinase (Trypanosoma brucei brucei) (UniProt O15648); assay: qHTS Assay to Find Inhibitors of T. brucei phosphofructokinase: hit validation (AID 492961)
In short: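 Compounds titrated; %activity normalized to 0x and 1x enzyme controls, curve-fitted. Readout: ADP-Glo luminescence after 45 min room-temperature reaction of 1.25 nM PFK, 0.1 mM ATP, 0.5 mM F6P, pH 8.0.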

[9] = molecular target: Ubiquitin carboxyl-terminal hydrolase 1 (Homo sapiens) (UniProt O94782); assay: Inhibitors of USP1/UAF1: Pilot qHTS (AID 504865);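 further: rhodamine fluorescence freed from ubiquitin-rhodamine substrate followed over time; top concentration of the series differs between compounds; on the % scale 0 is the no-effect control and ±100 the full control effect; nearly all actives have a fitted effect of over 35% in size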
In short: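 1nM USP1/UAF1 + cpd, 15 min RT; start w/ Ub-Rho 150nM final; kinetic FL 480/540 nm, 6 reads q60 s. Buffer 50mM HEPES pH 7.8, 0.5mM EDTA, 1mM TCEP, 0.01% Tween-20, 0.1 mg/ml BSA.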

[10] = molecular target: Luciferin 4-monooxygenase (Photinus pyralis) (UniProt P08659); assay: Biochemical firefly luciferase enzyme assay for NPC (AID 624030);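 further: purified P. pyralis luciferase at 10 nM with luciferin and ATP substrate; 0% = DMSO and -100% = full luciferase inhibition by PTC124 control; nearly all actives have a fitted effect of over 70% in size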
In short: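 Purified P. pyralis luciferase at 10 nM in 50 mM Tris Acetate (final), luminescence read within 5 minutes of enzyme addition to compounds. Activity normalised to PTC124 versus DMSO; concentration-response curves classed by r2, magnitude and activity.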

[11] = S16 Schwann cell viability assay (CellTiter-Glo assay) (AID 624031);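 further: cellular ATP luminescence as a viability measure; plate controls were DMSO-treated cells for no effect and cell-free wells for full effect; nearly all actives have a fitted effect of over 70% in size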
In short: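 Native S16 rat Schwann cells, 500-750 cells/well in DMEM with 10% FBS, dosed with compound after overnight culture and incubated 24h at 37 degree Celsius/5% CO2. Viability by CellTiter-Glo luminescence; % activity normalized to no-cell wells and DMSO-treated cells.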

[12] = S16 Schwann cell PMP22 intronic element firefly luciferase assay (AID 624032);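 further: plate controls were DMSO for no effect and PTC124 positive control mean for full effect; nearly all actives have a fitted effect of over 30% in size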
In short: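 Rat S16 Schwann cells stably carrying firefly luciferase driven by a PMP22 intronic element, in 10% FBS, treated 24 h at 37 C. ONE-Glo luminescence normalized to PTC124 control and DMSO (0%); curves classed by r2, magnitude and activity.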

[13] = S16 Schwann cell PMP22 intronic element beta-lactamase assay (AID 624044; calls by dose curve;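 further: 0% = DMSO and -100% = potassium clavulanate positive control; nearly all actives have a fitted effect of over 15% in size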); conditions: S16 rat Schwann cells, PMP22 element beta-lactamase FRET, 24 h; ratio activity, negative = inhibition: at 38.3 µM (top of the series)
In short: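 Rat S16 Schwann cells with beta-Lac driven by a PMP22 intronic element, compound-treated 24 h at 37 °C. LiveBLAzer FRET B/G read: 460 nm normalized to potassium clavulanate vs DMSO; 535 nm FRET as viability; concentration-effect curves classified.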

[14] = qHTS profiling for inhibitors of Plasmodium falciparum proliferation (AID 504749);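 further: 0% = DMSO vehicle and full inhibition = artemisinin control; nearly all actives have a fitted effect of over 60% in size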; conditions: P. falciparum in erythrocytes, SYBR Green DNA, 72 h, at 12.8 µM (top of the series)
In short: (§1)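 Readout was DNA-dye fluorescence from lysed cultures, ex 485/em 535 nm. Parasitized red cells had grown 72 h with compound; data scaled between 0.29 uM artemisinin and DMSO wells and corrected using vehicle-only plates.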

3D7 = assay: as above; conditions: P. falciparum in erythrocytes, SYBR Green DNA, 72 h; series mostly up to 28.7 µM
In short: as §1

AA1029 = assay: as above; conditions: P. falciparum in erythrocytes, SYBR Green DNA, 72 h; series mostly up to 28.7 µM
In short: as §1

AS120 = assay: as above; conditions: P. falciparum in erythrocytes, SYBR Green DNA, 72 h; series mostly up to 28.7 µM
In short: as §1

ATS189 = assay: as above; conditions: P. falciparum in erythrocytes, SYBR Green DNA, 72 h; series mostly up to 28.7 µM
In short: as §1

C2A = assay: as above; conditions: P. falciparum in erythrocytes, SYBR Green DNA, 72 h; series mostly up to 28.7 µM
In short: as §1

CP185 = assay: as above; conditions: P. falciparum in erythrocytes, SYBR Green DNA, 72 h; series mostly up to 28.7 µM
In short: as §1

CP191 = assay: as above; conditions: P. falciparum in erythrocytes, SYBR Green DNA, 72 h; series mostly up to 28.7 µM
In short: as §1

CP194 = assay: as above; conditions: P. falciparum in erythrocytes, SYBR Green DNA, 72 h; series mostly up to 28.7 µM
In short: as §1

CP201 = assay: as above; conditions: P. falciparum in erythrocytes, SYBR Green DNA, 72 h; series mostly up to 28.7 µM
In short: as §1

CP203 = assay: as above; conditions: P. falciparum in erythrocytes, SYBR Green DNA, 72 h; series mostly up to 28.7 µM
In short: as §1

CP211 = assay: as above; conditions: P. falciparum in erythrocytes, SYBR Green DNA, 72 h; series mostly up to 28.7 µM
In short: as §1

CP215 = assay: as above; conditions: P. falciparum in erythrocytes, SYBR Green DNA, 72 h; series mostly up to 28.7 µM
In short: as §1

CP217 = assay: as above; conditions: P. falciparum in erythrocytes, SYBR Green DNA, 72 h; series mostly up to 28.7 µM
In short: as §1

Sequence of Glucocorticoid receptor (Homo sapiens) (P04150 whole entry, looked up, the tested form may be a part): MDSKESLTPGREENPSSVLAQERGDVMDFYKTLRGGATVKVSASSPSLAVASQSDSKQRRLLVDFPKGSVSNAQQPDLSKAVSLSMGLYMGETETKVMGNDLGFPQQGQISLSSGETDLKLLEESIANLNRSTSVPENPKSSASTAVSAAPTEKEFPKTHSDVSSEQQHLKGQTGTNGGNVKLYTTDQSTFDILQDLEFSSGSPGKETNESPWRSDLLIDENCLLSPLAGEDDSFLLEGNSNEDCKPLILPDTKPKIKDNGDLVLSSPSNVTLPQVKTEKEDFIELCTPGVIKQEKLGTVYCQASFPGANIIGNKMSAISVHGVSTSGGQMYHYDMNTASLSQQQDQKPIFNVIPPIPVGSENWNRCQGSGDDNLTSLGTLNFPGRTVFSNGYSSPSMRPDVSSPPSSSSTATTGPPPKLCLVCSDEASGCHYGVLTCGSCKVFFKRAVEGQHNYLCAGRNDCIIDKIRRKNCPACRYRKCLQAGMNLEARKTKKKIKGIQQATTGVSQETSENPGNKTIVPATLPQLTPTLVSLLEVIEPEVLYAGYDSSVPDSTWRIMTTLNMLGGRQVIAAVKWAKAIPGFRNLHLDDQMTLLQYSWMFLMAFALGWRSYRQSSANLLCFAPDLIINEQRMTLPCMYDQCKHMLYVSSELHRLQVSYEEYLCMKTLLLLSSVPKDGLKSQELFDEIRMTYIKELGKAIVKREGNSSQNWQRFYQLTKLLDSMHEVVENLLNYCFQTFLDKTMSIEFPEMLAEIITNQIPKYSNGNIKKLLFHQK
Sequence of Ubiquitin carboxyl-terminal hydrolase 1 (Homo sapiens) (O94782 whole entry, looked up): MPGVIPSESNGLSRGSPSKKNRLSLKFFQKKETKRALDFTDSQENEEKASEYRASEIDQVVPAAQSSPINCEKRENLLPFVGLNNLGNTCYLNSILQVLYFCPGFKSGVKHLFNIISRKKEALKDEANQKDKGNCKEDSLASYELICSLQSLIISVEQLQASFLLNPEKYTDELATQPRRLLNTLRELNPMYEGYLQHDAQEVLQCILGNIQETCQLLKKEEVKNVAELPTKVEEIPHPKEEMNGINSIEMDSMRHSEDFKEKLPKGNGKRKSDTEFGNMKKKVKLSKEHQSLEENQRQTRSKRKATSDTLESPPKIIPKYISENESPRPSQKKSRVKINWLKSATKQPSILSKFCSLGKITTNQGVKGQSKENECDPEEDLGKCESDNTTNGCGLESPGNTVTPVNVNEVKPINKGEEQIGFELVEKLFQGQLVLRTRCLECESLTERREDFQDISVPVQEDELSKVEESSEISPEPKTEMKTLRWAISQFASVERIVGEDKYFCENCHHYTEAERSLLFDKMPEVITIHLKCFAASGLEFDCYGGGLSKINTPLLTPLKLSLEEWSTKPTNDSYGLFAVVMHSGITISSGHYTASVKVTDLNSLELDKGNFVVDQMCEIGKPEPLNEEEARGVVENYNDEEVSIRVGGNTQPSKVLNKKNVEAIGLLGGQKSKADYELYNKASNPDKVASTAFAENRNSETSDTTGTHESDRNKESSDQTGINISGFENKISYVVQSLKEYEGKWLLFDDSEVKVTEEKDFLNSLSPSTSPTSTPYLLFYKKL
Sequence of Luciferin 4-monooxygenase (Photinus pyralis) (P08659 whole entry, looked up): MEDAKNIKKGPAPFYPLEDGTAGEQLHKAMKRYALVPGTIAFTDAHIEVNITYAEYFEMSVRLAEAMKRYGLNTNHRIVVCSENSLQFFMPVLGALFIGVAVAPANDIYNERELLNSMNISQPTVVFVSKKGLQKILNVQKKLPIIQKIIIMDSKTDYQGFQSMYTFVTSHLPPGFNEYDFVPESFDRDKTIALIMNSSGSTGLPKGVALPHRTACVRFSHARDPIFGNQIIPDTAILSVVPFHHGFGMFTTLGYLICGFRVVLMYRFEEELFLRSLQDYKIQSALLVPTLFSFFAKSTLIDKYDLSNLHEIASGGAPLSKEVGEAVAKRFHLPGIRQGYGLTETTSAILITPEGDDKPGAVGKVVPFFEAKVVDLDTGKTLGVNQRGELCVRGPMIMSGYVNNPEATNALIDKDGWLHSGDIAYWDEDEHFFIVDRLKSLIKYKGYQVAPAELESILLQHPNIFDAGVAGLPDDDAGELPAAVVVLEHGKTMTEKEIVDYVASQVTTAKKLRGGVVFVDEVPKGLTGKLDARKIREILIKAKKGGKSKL
Sequence of 3',5'-cyclic-AMP phosphodiesterase 4B (Homo sapiens) (Q07343 whole entry, looked up): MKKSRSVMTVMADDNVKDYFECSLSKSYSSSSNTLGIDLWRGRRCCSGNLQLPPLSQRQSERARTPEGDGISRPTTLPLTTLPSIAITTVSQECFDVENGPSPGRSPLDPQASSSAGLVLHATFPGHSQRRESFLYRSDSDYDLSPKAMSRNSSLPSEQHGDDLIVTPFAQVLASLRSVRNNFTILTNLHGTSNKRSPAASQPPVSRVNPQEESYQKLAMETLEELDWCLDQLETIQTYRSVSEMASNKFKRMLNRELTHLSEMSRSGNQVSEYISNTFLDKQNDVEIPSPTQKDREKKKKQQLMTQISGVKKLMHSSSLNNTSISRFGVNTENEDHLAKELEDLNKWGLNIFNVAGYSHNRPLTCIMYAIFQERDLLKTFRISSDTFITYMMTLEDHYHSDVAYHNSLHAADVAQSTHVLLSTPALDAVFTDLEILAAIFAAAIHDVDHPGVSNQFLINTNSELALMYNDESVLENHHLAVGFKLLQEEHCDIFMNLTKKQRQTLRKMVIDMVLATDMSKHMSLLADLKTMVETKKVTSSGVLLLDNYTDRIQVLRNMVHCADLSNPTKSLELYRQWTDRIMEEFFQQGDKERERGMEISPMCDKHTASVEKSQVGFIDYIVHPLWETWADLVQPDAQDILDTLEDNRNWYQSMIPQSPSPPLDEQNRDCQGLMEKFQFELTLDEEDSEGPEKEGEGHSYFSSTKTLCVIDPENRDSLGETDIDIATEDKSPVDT
Sequence of ATP-dependent 6-phosphofructokinase (Trypanosoma brucei brucei) (O15648 whole entry, looked up): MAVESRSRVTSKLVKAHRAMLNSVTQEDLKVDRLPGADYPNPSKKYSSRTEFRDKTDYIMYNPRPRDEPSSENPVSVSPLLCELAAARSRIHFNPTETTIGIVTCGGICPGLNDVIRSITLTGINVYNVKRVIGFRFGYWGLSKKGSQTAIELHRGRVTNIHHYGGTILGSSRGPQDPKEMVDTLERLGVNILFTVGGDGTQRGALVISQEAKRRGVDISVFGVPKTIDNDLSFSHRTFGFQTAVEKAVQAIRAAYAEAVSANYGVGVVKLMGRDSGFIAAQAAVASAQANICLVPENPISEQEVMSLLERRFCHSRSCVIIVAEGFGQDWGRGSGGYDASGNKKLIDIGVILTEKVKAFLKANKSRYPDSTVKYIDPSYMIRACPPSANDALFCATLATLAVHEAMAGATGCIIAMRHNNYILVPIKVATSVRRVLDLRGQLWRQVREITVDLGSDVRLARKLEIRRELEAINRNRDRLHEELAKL

CN(C)[C@H]1C(=O)C(C(N)=O)=C(O)[C@]2(O)C(=O)C3=C(O)c4c(O)cccc4[C@@](C)(O)[C@H]3C[C@@H]12
inactive: activity change, negative = inhibition [1] 11.4% | activity change, negative = inhibition [2] -2.46% | outcome [3] | Potency [4] > 20.6 µM | Potency [5] > 20.6 µM | outcome [6] | outcome [7] | outcome [8] | Potency [9] | Potency [10] | Potency [11] | Potency [12] | Potency [13] | activity, negative = inhibition ([14]; parasite line A) -27.8% | activity, negative = inhibition ([14]; parasite line B) -27.1% | Potency (3D7) | Potency (AA1029) | Potency (AS120) | Potency (ATS189) | Potency (C2A) | Potency (CP185) | Potency (CP191) | Potency (CP194) | Potency (CP201) | Potency (CP203) | Potency (CP211) | Potency (CP215) | Potency (CP217)

Source: PubChem BioAssay (NCATS)
